HT1080 IDH1KD tx = toxicity to HT-1080 IDH1 knockdown cells (counter line) | hit rate 2% among 360,000 | AID 686971 | HT-1080 IDH1 knockdown viability, ATP luminescence, 48 h | Potency, µM (top dose mostly 46.1 µM), actives largely listed as cytotoxic
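% activity derives from luminescence (CellTiter-Glo), normalised to DMSO and no-cell wells. HT-1080-IDH1KD cells, 750/well, had 48 h compound exposure at 37 °C.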
DT40 TDP1 no CPT = qHTS for Inhibitors of human tyrosyl-DNA phosphodiesterase 1 (TDP1): qHTS in cells in absence of CPT; AID 686978, 2013; DT40 Tdp1-/- hTDP1 cells, no CPT, ATP luminescence, 48 h; Potency, µM (series often up to 46.2 µM), hits mostly inhibitors; hit rate 15% among 420,000; further: nearly all actives have a fitted effect of over 55% in size
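Compound effects on proliferation are scored in DT40 Tdp1-/-;hTDP1 cells in the absence of CPT. ATP levels (CellTiter-Glo luminescence) are recorded after a ≥48 hr, 37 °C incubation.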
DT40 TDP1 CPT = growth inhibition of DT40 Tdp1-/-;hTDP1 cells with camptothecin (screen for TDP1 inhibitors); chicken DT40 Tdp1-/-;hTDP1 cells + 20 nM CPT, ATP luminescence, 48 h; Potency, µM (top dose mostly 46.2 µM), actives largely listed as inhibitors; hit rate 12% among 420,000; AID 686979; further: nearly all actives have a fitted effect of over 55% in size
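Chicken DT40 Tdp1-/- cells complemented with human TDP1, 400 cells/well, exposed to compounds plus 20 nM camptothecin for at least 48 h at 37 C; viability read as ATP content by CellTiter-Glo luminescence.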
HT1080-NT tox = kills 2HG-producing HT-1080-NT fibrosarcoma cells | HT-1080-NT fibrosarcoma viability, CellTiter-Glo ATP luminescence, 48 h | Potency, µM (doses to about 46.1 µM), hits mostly cytotoxic | hit rate 1.6% among 360,000 | AID 686970;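 further: NT is the 2HG producing partner of a matched IDH1 knockdown line; nearly all actives have a fitted effect of over 55% in size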
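Toxicity toward the 2HG-producing NT line was scored as %Activity, normalised to DMSO and no-cell wells, from CellTiter-Glo luminescence after 48 hours' treatment.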
KB-3-1 tox = kills parental KB-3-1 adenocarcinoma cells; KB-3-1 viability, CellTiter-Glo ATP luminescence, 72 h; Potency, µM (highest dose often 46.1 µM), actives largely listed as cytotoxic; hit rate 1.4% among 400,000; further: nearly all actives have a fitted effect of over 60% in size
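Viability of parental KB-3-1 cells, measured by CellTiter-Glo luminescence, followed a 72 h incubation at 37 °C with pinned compounds in phenol-red-free DMEM containing 10% FBS.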
KB-V1 MDR tox = kills drug-selected multidrug resistant KB-V1 cells. KB-V1 MDR cells viability, CellTiter-Glo, 72 h. Potency, µM (doses to about 46.1 µM), usual class: cytotoxic. hit rate 3.4% among 400,000. AID 1347076; further: nearly all actives have a fitted effect of over 60% in size
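KB-V1 MDR subline cells in DMEM (phenol-red free, 10% FBS) exposed to compounds in qHTS concentration series for 72 h at 37 degrees C. Viability read by CellTiter-Glo luminescence; concentration-effect curves fitted after normalization and correction.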
Numbers stand for hits; – = inactive; ? = inconclusive; · = no result shown. Sampled rows, rich in hits. Any-hit rate of the full collection: about 19%. The call rests on the fitted dose curve; in most records, active means well fitted curve in the direction sought with a large enough effect; inconclusive means small, poorly fitted or top-dose-only effect, or another doubt; inactive means no such curve, though single readings can be large; an effect the other way counts as inactive or inconclusive.

SMILES | HT1080 IDH1KD tx | DT40 TDP1 no CPT | DT40 TDP1 CPT | HT1080-NT tox | KB-3-1 tox | KB-V1 MDR tox
Cc1cccc(NC(=O)c2oc(=O)c3ccccc3c2-c2ccccc2)c1C | ? | 12µM | 10µM | – | – | 10µM
Cc1ccc(S(=O)(=O)Nc2ccc(Cl)cc2O)cc1 | ? | ? | ? | ? | ? | 21µM
COCCc1nn2c(=O)cc(COC(=O)COc3ccc(F)cc3)nc2s1 | · | – | – | · | ? | –
O=C(O)c1ccc(N/N=C/c2ccnc3ccccc23)cc1 | – | – | – | – | – | –
O=C(Nc1cccc(S(=O)(=O)N2CCCC2)c1)c1cc(S(=O)(=O)N2CCOCC2)ccc1F | – | – | ? | – | – | –
Cc1cccc(CSC2=NCCN2S(=O)(=O)c2ccc(F)cc2)c1 | – | ? | 16µM | – | – | –
CC(=O)c1c(C)oc2ccc(NS(=O)(=O)c3ccc(F)cc3C)cc12 | – | 18µM | 23µM | – | – | 10µM
O=C(NCc1ccc(Cl)cc1)C1CCN(c2ncnc3c2nc2n3CCCCC2)CC1 | · | – | – | · | · | ·
COc1cc(C)ccc1S(=O)(=O)NC(=O)C1(C)CCN1C(=O)Cc1ccc(C(C)(C)C)cc1 (stereo not drawn) | – | – | – | – | – | –
CCOc1ccc(NC(=O)C(NS(=O)(=O)c2cccc3nsnc23)c2ccccc2)cc1 (stereo not drawn) | · | ? | ? | · | – | –
COc1cc(OC)cc(OC(=O)C2CCN(C3=NS(=O)(=O)c4ccccc43)CC2)c1 | – | – | – | – | – | –
O=C1C(=Cc2cccc(Cl)c2)CCc2ccccc21 | ? | 20.6µM | ? | ? | – | –
CCOC(=O)C1=CCC(c2ccccc2C)N(S(=O)(=O)c2ccc(C)cc2)C1 (stereo not drawn) | ? | 15µM | 10µM | ? | – | ?
Fc1ccc2c(c1)-c1nc(-c3ccccc3)cc(-c3ccccc3)c1CO2 | · | – | ? | · | – | ?
CC(=O)N1CCN(C(=O)c2ccccc2NS(=O)(=O)c2ccc(F)cc2)CC1 | – | – | – | – | – | –
COC(=O)[C@@]1(Cc2ccccc2)[C@H]2C(=O)N(C)C(=O)[C@H]2[C@H]2CN=C(SCc3ccccc3)N21 | – | ? | 14.6µM | – | – | –
O=[N+]([O-])c1ccc(N/N=C2\CC3CC=CC23)cc1 (stereo not drawn) | ? | ? | 23µM | – | – | –
COc1cc(NC(=O)C2CCCN2C(=O)C2CCC(C)CC2)cc(OC)c1OC (stereo not drawn) | – | ? | ? | – | – | –
COc1ccc(N2CC(C(=O)NCc3ccco3)CC2=O)cc1 (stereo not drawn) | – | – | – | – | ? | –
CCc1ccc(NS(=O)(=O)c2ccc3[nH]cc(C(=O)NCCCOC(C)C)c(=O)c3c2)cc1 | · | ? | ? | · | – | –

Source: PubChem BioAssay
